PMC5540273 (PLoS ONE, 2017)

Each molecule was assayed on CLK4. Details: concentration: 1 μM, replicates: in singlicate; n = 1.
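Also: KINOMEscan kinase panel screen.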

Row | SMILES | %Inh [%]
1 | CN1CCN(CCCNc2nccc(-c3c(-c4ccc(F)cc4)nn4cc(C(F)(F)F)ccc34)n2)CC1 [GW621581] | 22
2 | C[C@@H]1CC[C@@H](C(=O)Nc2ccccc2)CN1c1cc(-c2ccc3c(N)n[nH]c3c2)nc(N)n1 [GSK2286062] | 16
3 | Cl.Cl.NCC(NCc1ccc(-c2ccnc3[nH]ccc23)s1)c1ccccc1 (stereo not drawn) [GSK1321565] | 88
4 | Nc1n[nH]c2cnc(-c3ccccc3)cc12 [SB-642124] | 64
5 | COc1cccc(NC(=O)NC2CCN(c3ccnc(Nc4cc(OC)c(OC)c(OC)c4)n3)C2)c1 (stereo not drawn) [GSK1379763] | 0
6 | COc1cccc(C(=O)Nc2cccc(Oc3ccc4nc(NC(=O)C5CC5)cn4n3)c2)c1 | 0
7 | c1ccc(-c2n[nH]cc2Nc2ccnc3ccccc23)nc1 [GW694077] | 96.5
8 | O=C(Nc1cccc(-c2nn3ccccc3c2-c2ccnc(Nc3cccc(C(F)(F)F)c3)n2)c1)c1c(F)cccc1F [GSK292658] | 8
9 | CSc1cccc2c(-c3ccncn3)c(-c3ccc(F)cc3)nn12 [GW514786] | 13
10 | COc1ccc(CNC(=O)NC2CCN(c3ccnc(Nc4ccc(F)cc4)n3)CC2)cc1 [GSK1379788] | 0
11 | COCCOCCOc1cc2ncc3c4ccc(C#N)cc4[nH]c3c2cc1OC | 76
12 | FC(F)(F)c1ccc(/C=C/c2cncnc2Nc2ccc3[nH]c(Cc4ccccc4)nc3c2)cc1 [GW709199] | 0
13 | COc1cc(Nc2nccc(N3CCC(NC(=O)Nc4cccc(C(C)=O)c4)C3)n2)cc(OC)c1OC (stereo not drawn) [GSK1379753] | 0
14 | O=C(O)C(F)(F)F.O=C(O)C(F)(F)F.O=c1[nH]ccc2nc(N[C@@H]3CCCNC3)nc(Nc3ccc(S(=O)(=O)N4CCOCC4)cc3)c12 [GSK2177277] | 79
15 | Cc1ccc(C(=O)N2CC[C@@H](O)C2)cc1-n1c(C)cc(OCc2ccc(F)cc2F)c(Br)c1=O | 0
16 | Cl.c1ccc(-c2ccc3c(Nc4ccc5[nH]ccc5c4)ccnc3c2)nc1 [GW440138] | 19
17 | CCCCc1nn2ncccc2c1-c1ccnc(Nc2ccc(N3CCN(C)CC3)cc2)n1 [GW684941] | 0

Row | SMILES | %Inh [%]
18 | COc1ccc(Nc2nccc(NCCNC(=O)c3cc4ccccc4s3)n2)cc1 [GSK1379896] | 0
19 | COc1ccc(Nc2nccc(N3CCC(NC(=O)Nc4cccc(OC)c4)C3)n2)cc1 (stereo not drawn) [GSK1379742] | 9
20 | O=C(Nc1ccccc1F)NC1CCN(c2ccnc(Nc3ccc(F)cc3)n2)CC1 [GSK1379800] | 0
21 | Cn1cc(-c2ccc3c(c2)CCN3C(=O)Cc2cccc(F)c2)c2c(N)ncnc21 [GSK2603358] | 39
22 | CCc1ccc(-c2ccc3c(c2)-c2c(cnn2C)S(=O)(=O)N3C)cc1 | 10
23 | COc1cc(Nc2nccc(-c3c(-c4cccc(NC(=O)c5c(F)cccc5F)c4)nn4ccccc34)n2)cc(OC)c1OC [GSK323521] | 18
24 | O=C(Nc1cccc(Oc2ccc3nc(NC(=O)C4CC4)cn3n2)c1)c1ccccc1C(F)(F)F | 0
25 | O=c1[nH]cc(-c2ccc(N3CCOCC3)cc2)c2sc(-c3cn[nH]c3)cc12 [GSK2276055] | 89
26 | Cc1cccc(Nc2nc(N[C@H]3CCNC3)ncc2C(N)=O)c1.Cl [GSK2197149] | 33
27 | Nc1ncc(-c2cccnc2)c2scc(-c3ccc4c(c3)CCN4C(=O)Cc3ccccc3)c12 [GSK683281] | 18
28 | Cl.Cl.NCC(C(=O)Nc1cc(Br)c(-c2ccnc3[nH]ccc23)s1)c1ccccc1 (stereo not drawn) [GSK1269851] | 61
29 | Fc1ccc(-c2ncn(C3CCNCC3)c2-c2ccnc(Oc3ccc(-c4ccccc4)cc3)n2)cc1 [SB-245391] | 0
30 | Cl.c1ccc(-c2ccc3c(Nc4ccc5[nH]ncc5c4)ccnc3c2)nc1 [GW440137] | 21
31 | Cl.NC(=O)c1cccc(Nc2nccc(Nc3ccc(Oc4c(Cl)cccc4Cl)c(Cl)c3)n2)c1 [GW659009] | 34
32 | O=C(Nc1cccc(-c2nn3ncccc3c2-c2ccnc(Nc3ccccc3)n2)c1)c1c(F)cccc1F [GSK198271] | 8
33 | COC(=O)Nc1nc2ccc(Oc3ccc(NC(=O)Nc4cc(C(F)(F)F)ccc4F)cc3)cc2n1C.Cl [GW692089] | 0
